Values joined by “and” are separate entries in the source; they are usually repeats but may differ in a detail not shown here. Equal entries are not always repeated. In all, about 5,500 compounds went through this assay and about 2,000 (36%) were called active. Inconclusive results (about 18%) are left out. Rule as the data show it: active = normalized growth mostly below about 0.91 (no sharp cut-off); inconclusive = no clear call, values can overlap the other calls; inactive = mostly above about 0.92. The list shows a part of the results.
Assay: chemical genetic growth profiling, strain panel (AID 1159580);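 also: tested at 20 µM; growth read once vehicle control cultures reached saturation at 30 °C; 1 = growth at the plate median or of vehicle wells; lower values mean less growth of the strain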
Conditions: S. cerevisiae deletion strains, growth OD

Measured: normalized growth

C[N+](C)(C)CC(O)CC(=O)O (stereo unspecified)
inactive: locus YAL013W, strain DEP1, hits give low values 1.02 | locus YAL021C, strain ccr4, hits give low values 1.01 | locus YAL026C, strain drs2, hits give low values 0.982 | locus YAL030W, strain snc1, hits give low values 0.982 | locus YBL061C, strain skt5, hits give low values 0.977 | locus YBR009C, strain hhf1, hits give low values 1 | locus YBR021W, strain FUR4, hits give low values 0.992 | locus YBR023C, strain chs3, hits give low values 0.985 | locus YBR171W, strain sec66, hits give low values 0.981 | locus YBR229C, strain ROT2, hits give low values 1 | locus YBR231C, strain swc5, hits give low values 0.974 | locus YBR279W, strain paf1, hits give low values 0.998 | locus YCL011C, strain gbp2, hits give low values 0.978 | locus YCL016C, strain dcc1, hits give low values 0.96 | locus YCL029C, strain bik1, hits give low values 1 | locus YCL069W, strain vba3, hits give low values 0.981 | locus YCR088W, strain abp1, hits give low values 0.986 | locus YDL005C, strain med2, hits give low values 0.98 | locus YDL035C, strain GPR1, hits give low values 1.02 | locus YDL040C, strain nat1, hits give low values 0.982 | locus YDL074C, strain BRE1, hits give low values 1.01 | locus YDL101C, strain DUN1, hits give low values 1 | locus YDL134C, strain PPH21, hits give low values 1.01 | locus YDL185W, strain tfp1, hits give low values 0.996 | locus YDL192W, strain arf1, hits give low values 0.997 | locus YDR001C, strain nth1, hits give low values 0.975 | locus YDR069C, strain doa4, hits give low values 1.01 | locus YDR101C, strain arx1, hits give low values 0.983 | locus YDR137W, strain rgp1, hits give low values 0.972 | locus YDR150W, strain NUM1, hits give low values 1.01 | locus YDR159W, strain sac3, hits give low values 1.02 | locus YDR162C, strain NBP2, hits give low values 1 | locus YDR195W, strain ref2 0.96 | locus YDR297W, strain sur2, hits give low values 0.998 | locus YDR318W, strain mcm21, hits give low values 0.999 | locus YDR334W, strain swr1, hits give low values 0.969 | locus YDR335W, strain msn5, hits give low values 0.971 | locus YDR388W, hits give low values 1.01 | locus YDR392W, strain spt3, hits give low values 0.973 | locus YDR502C, strain sam2, hits give low values 1.02 | locus YEL003W, strain gim4, hits give low values 0.986 | locus YEL037C, strain rad23, hits give low values 0.969 | locus YEL061C, strain CIN8 (second series), hits give low values 0.981 | locus YEL061C, strain CIN8, hits give low values 1 | locus YER015W, strain faa2, hits give low values 0.977 | locus YER016W, strain bim1, hits give low values 0.965 | locus YER110C, hits give low values 0.991 | locus YER111C, strain swi4, hits give low values 0.96 | locus YER155C, strain BEM2 (second series), hits give low values 0.965 | locus YER155C, strain BEM2, hits give low values 0.995 | locus YER167W, strain BCK2, hits give low values 0.995 | locus YFR010W, strain ubp6, hits give low values 1 | locus YGL078C, strain dbp3, hits give low values 1 | locus YGL086W, strain mad1, hits give low values 0.998 | locus YGL167C, strain pmr1, hits give low values 0.98 | locus YGL173C, strain kem1, hits give low values 0.968 | locus YGL227W, strain vid30, hits give low values 0.985 | locus YGL240W, strain doc1, hits give low values 0.998 | locus YGL248W, strain PDE1, hits give low values 1 | locus YGL253W, strain hxk2, hits give low values 0.957 | locus YGR078C, strain PAC10, hits give low values 1 | locus YGR135W, strain pre9, hits give low values 0.994 | locus YGR229C, strain SMI1, hits give low values 1.02 | locus YGR252W, strain gcn5, hits give low values 1 | locus YHR013C, strain ard1, hits give low values 0.95 | locus YHR027C, strain rpn1, hits give low values 0.984 | locus YHR030C, strain SLT2, hits give low values 1 and 0.979 | locus YHR079C, strain IRE1 (second series), hits give low values 0.999 | locus YHR079C, strain IRE1, hits give low values 0.976 | locus YHR094C, strain hxt1, hits give low values 0.996 | locus YHR129C, strain ARP1, hits give low values 0.999 | locus YHR142W, strain chs7, hits give low values 0.968 | locus YHR200W, strain rpn10, hits give low values 1 | locus YIL066C, strain RNR3, hits give low values 1.02 | locus YIL073C, strain SPO22, hits give low values 1.04 | locus YIL125W, strain kgd1, hits give low values 1 | locus YIR030C, strain dcg1, hits give low values 0.998 | locus YJL092W, strain hpr5, hits give low values 0.984 | locus YJL095W, strain BCK1 (second series), hits give low values 0.974 | locus YJL095W, strain BCK1, hits give low values 1 and 0.989 | locus YJL115W, strain asf1, hits give low values 0.977 | locus YJL129C, strain trk1, hits give low values 0.983 | locus YJL134W, strain LCB3, hits give low values 1 | locus YJL154C, strain vps35, hits give low values 0.975 | locus YJL164C, strain tpk1, hits give low values 0.989 | locus YJL166W, strain qcr8, hits give low values 1.02 | locus YJL168C, strain set2, hits give low values 0.997 | locus YJL187C, strain SWE1 (second series), hits give low values 1.01 | locus YJR043C, strain POL32, hits give low values 1 | locus YJR066W, strain TOR1, hits give low values 0.929 | locus YJR075W, strain HOC1, hits give low values 1.01

From PubChem BioAssay AID1159580 (chemical genetic matrix, 2015)
